Experimental data: the supplement of paper PMC8728848
The sample as a whole holds a higher share of the strongest signals than the screen did.

What was measured:
Assay in all cases: glycan array binding signal (z-score within array); higher = stronger binding
Details in all cases: glycan notation: IUPAC condensed, linker removed
[1] = target: Fuc(a1-2)Gal(b1-3)GalNAc(a1-3)[Fuc(a1-2)]Gal(b1-4)GlcNAc
Procedure, shortened: (§1)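 Arrays were curated from the Consortium for Functional Glycomics database, 3228 in total, and kept only where the protein sequence was available. Binding is expressed as a within-array Z-score. This score was averaged across arrays of the same protein sequence at different concentrations or buffers and across linkers, and negative values can be read as non-binding.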

[2] = target: Fuc(a1-2)[Gal(a1-3)]Gal(b1-3)GlcNAc(b1-2)Man(a1-3)[Fuc(a1-2)[Gal(a1-3)]Gal(b1-3)GlcNAc(b1-2)Man(a1-6)]Man(b1-4)GlcNAc(b1-4)GlcNAc
Procedure, shortened: as §1

[3] = target: Fuc(a1-2)[Gal(a1-3)]Gal(b1-4)Glc
Procedure, shortened: as §1

[4] = target: Fuc(a1-2)[Gal(a1-3)]Gal(b1-4)GlcNAc
Procedure, shortened: as §1

[5] = target: Fuc(a1-2)[Gal(a1-3)]Gal(b1-4)GlcNAc(b1-2)Man(a1-3)[Fuc(a1-2)[Gal(a1-3)]Gal(b1-4)GlcNAc(b1-2)Man(a1-6)]Man(b1-4)GlcNAc(b1-4)GlcNAc
Procedure, shortened: as §1

[6] = target: Fuc(a1-2)[GalNAc(a1-3)]Gal(b1-3)GlcNAc(b1-2)Man(a1-3)[Fuc(a1-2)[GalNAc(a1-3)]Gal(b1-3)GlcNAc(b1-2)Man(a1-6)]Man(b1-4)GlcNAc(b1-4)GlcNAc
Procedure, shortened: as §1

[7] = target: Fuc(a1-2)[GalNAc(a1-3)]Gal(b1-3)GlcNAc(b1-3)GalNAc
Procedure, shortened: as §1

[8] = target: Fuc(a1-2)[GalNAc(a1-3)]Gal(b1-4)GlcNAc(b1-2)Man(a1-3)[Fuc(a1-2)[GalNAc(a1-3)]Gal(b1-4)GlcNAc(b1-2)Man(a1-6)]Man(b1-4)GlcNAc(b1-4)[Fuc(a1-6)]GlcNAc
Procedure, shortened: as §1

[9] = target: Fuc(a1-2)[GalNAc(a1-3)]Gal(b1-4)GlcNAc(b1-3)Gal(b1-4)GlcNAc
Procedure, shortened: as §1

[10] = target: Fuc(a1-2)[GalNAc(a1-3)]Gal(b1-4)GlcNAc(b1-3)Gal(b1-4)GlcNAc(b1-3)Gal(b1-4)GlcNAc
Procedure, shortened: as §1

[11] = target: Fuc(a1-2)[GalNAc(a1-3)]Gal(b1-4)GlcNAc(b1-3)[Fuc(a1-2)[GalNAc(a1-3)]Gal(b1-4)GlcNAc(b1-6)]GalNAc
Procedure, shortened: as §1

[12] = target: Fuc(a1-2)[GalNAc(a1-3)]Gal(b1-4)[Fuc(a1-3)]GlcNAc(b1-3)GalNAc
Procedure, shortened: as §1

[13] = target: Fuc(a1-3)[Gal3S(b1-4)]GlcNAc
Procedure, shortened: as §1

[14] = target: Gal(b1-3)Gal(b1-4)GlcNAc
Procedure, shortened: as §1

[15] = target: Gal(b1-3)GalNAc(a1-3)[Fuc(a1-2)]Gal(b1-4)Glc
Procedure, shortened: as §1

[16] = target: Gal(b1-3)GalNAc(a1-3)[Fuc(a1-2)]Gal(b1-4)GlcNAc
Procedure, shortened: as §1

[17] = target: Gal(b1-3)GlcNAc(b1-3)Gal(b1-4)GlcNAc(b1-3)Gal(b1-4)GlcNAc(b1-2)[Gal(b1-3)GlcNAc(b1-3)Gal(b1-4)GlcNAc(b1-3)Gal(b1-4)GlcNAc(b1-6)]Man(a1-6)[Gal(b1-3)GlcNAc(b1-3)Gal(b1-4)GlcNAc(b1-3)Gal(b1-4)GlcNAc(b1-2)Man(a1-3)]Man(b1-4)GlcNAc(b1-4)[Fuc(a1-6)]GlcNAc
Procedure, shortened: as §1

[18] = target: Gal(b1-3)GlcNAc(b1-3)Gal(b1-4)GlcNAc(b1-6)[Gal(b1-3)GlcNAc(b1-3)]Gal(b1-4)Glc
Procedure, shortened: as §1

[19] = target: Gal(b1-3)[Fuc(a1-4)]GlcNAc(b1-2)Man(a1-3)[Gal(b1-3)[Fuc(a1-4)]GlcNAc(b1-2)Man(a1-6)]Man(b1-4)GlcNAc(b1-4)[Fuc(a1-6)]GlcNAc
Procedure, shortened: as §1

[20] = target: Gal(b1-4)GlcNAc(b1-2)Man(a1-3)[GlcNAc(b1-2)Man(a1-6)]Man(b1-4)GlcNAc(b1-4)GlcNAc
Procedure, shortened: as §1

[21] = target: Gal(b1-4)GlcNAc(b1-3)Gal(b1-4)GlcNAc(b1-2)Man(a1-3)[Gal(b1-4)GlcNAc(b1-3)Gal(b1-4)GlcNAc(b1-2)Man(a1-6)]Man(b1-4)GlcNAc(b1-4)[Fuc(a1-6)]GlcNAc
Procedure, shortened: as §1

[22] = target: Gal(b1-4)GlcNAc(b1-3)Gal(b1-4)GlcNAc(b1-3)Gal(b1-4)GlcNAc(b1-3)Gal(b1-4)GlcNAc(b1-2)Man(a1-3)[Gal(b1-4)GlcNAc(b1-3)Gal(b1-4)GlcNAc(b1-3)Gal(b1-4)GlcNAc(b1-3)Gal(b1-4)GlcNAc(b1-2)Man(a1-6)]Man(b1-4)GlcNAc(b1-4)[Fuc(a1-6)]GlcNAc
Procedure, shortened: as §1

[23] = target: Gal3S(b1-4)Glc6S
Procedure, shortened: as §1

[24] = target: GalNAc4S6S(b1-4)GlcNAc
Procedure, shortened: as §1

[25] = target: GlcA(b1-3)GlcNAc
Procedure, shortened: as §1

B1: CvGal2 (Crassostrea virginica) (protein)
chain: MGSSHHHHHHSSGLVPRGSHMRIREAGKRKDTTKVYQIPDGLFPGQQVMLRGRVPWGSKSFSINFSATPRMGEGDILFHLNPRPSEGVCIRNALLNGSWGAEEKWQPYFPFDDGRSFSVKIEVTNDAFRTFVNGRPFVDFLHRTDFRAGKYLTLREGAEYYDVIFQSKPNIPLTTAIHNGMRIGKTIRIRGMCTAQDGFAINFNDNRNNIYFHFNARPAQRTVVRNSYFGSWGNEETAISKEFPFYPFLYFYASFVCMEDKFAVYVNDEHFIDFAHRGNPNNISVLQIKGSVNVLDTECLEPMGEDAMTEVDSGLENGDLFVLNGLMTERGKTFAVNFLNGFTENDDIALHFNPRKSTGEVVLNSRYGGAWQSEEKVALPGVFWSNRPLQVKVETKRNKFKIYVNGVDLAKYKIRGNVEDVHAVQVKGDVFLLETLLLKRLMKPVWERLTGGIRPGTWVTLQGTPKKNWQQFVVNFALDDTLDGDIAFHFNVRRGARQVVRNHRQSGAWGREETVTPFFAFDSEATFEIVFFVKEEKFLIYFNGKLFFEFVHRVPVERITHIYMDGDCNFYEPEVVI
- glycan array binding signal (z-score) [1]: 4.44
- glycan array binding signal (z-score) [2]: 5.23
- glycan array binding signal (z-score) [3]: 4.03
- glycan array binding signal (z-score) [4]: 2.16
- glycan array binding signal (z-score) [5]: 7.14
- glycan array binding signal (z-score) [6]: 4.12
- glycan array binding signal (z-score) [7]: 0.97
- glycan array binding signal (z-score) [8]: 3.72
- glycan array binding signal (z-score) [9]: 3.77
- glycan array binding signal (z-score) [10]: 4.33
- glycan array binding signal (z-score) [11]: 6.77
- glycan array binding signal (z-score) [12]: -0.333
- glycan array binding signal (z-score) [13]: -0.329
- glycan array binding signal (z-score) [14]: 0.538
- glycan array binding signal (z-score) [15]: 3.35
- glycan array binding signal (z-score) [16]: 4.05
- glycan array binding signal (z-score) [17]: 2.77
- glycan array binding signal (z-score) [18]: 4.4
- glycan array binding signal (z-score) [19]: -0.33
- glycan array binding signal (z-score) [20]: -0.329
- glycan array binding signal (z-score) [21]: -0.175
- glycan array binding signal (z-score) [22]: -0.126
- glycan array binding signal (z-score) [23]: 0.689
- glycan array binding signal (z-score) [24]: -0.33
- glycan array binding signal (z-score) [25]: -0.318
